Results published in the supplement of paper PMC12819154, “High-throughput peptide-centric local stability assay extends protein–ligand identification to membrane proteins, tissues and bacteria” (Nature Structural & Molecular Biology, 2025).

compound: Nc1ncnc2c1ncn2[C@@H]1O[C@H](COP(=O)(O)OP(=O)(O)OP(=O)(O)O)[C@@H](O)[C@H]1O [adenosine 5'-triphosphate]; assay: log2 fold change of tryptic peptide abundance, ligand vs vehicle (limited proteolysis) (log2 ratio); higher = more trypsin-susceptible (destabilized); details: ligand concentration: 5 mM; sample: E. coli desalted lysate; replicate design: treated before aliquoting
Procedure: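 HT-PELSA: desalted E. coli K-12 BW25113 lysate (with 12 mM MgCl2) incubated with 5 mM ATP (pH 7) or water for 30 min at 25 C, then a 4 min trypsin pulse at 22 C. Peptides were quantified by DIA-MS (4 replicates). Value is the peptide log2 fold change (treated/control); negative = stabilized. Scale: negative = ligand-stabilized region.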
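Further: lysate desalted by size exclusion to strip endogenous ATP, peptide intensities built from DIA-NN precursor signals, and peptides missing any value discarded before comparison.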

Chain of UniProt P37326 (P37326 whole entry): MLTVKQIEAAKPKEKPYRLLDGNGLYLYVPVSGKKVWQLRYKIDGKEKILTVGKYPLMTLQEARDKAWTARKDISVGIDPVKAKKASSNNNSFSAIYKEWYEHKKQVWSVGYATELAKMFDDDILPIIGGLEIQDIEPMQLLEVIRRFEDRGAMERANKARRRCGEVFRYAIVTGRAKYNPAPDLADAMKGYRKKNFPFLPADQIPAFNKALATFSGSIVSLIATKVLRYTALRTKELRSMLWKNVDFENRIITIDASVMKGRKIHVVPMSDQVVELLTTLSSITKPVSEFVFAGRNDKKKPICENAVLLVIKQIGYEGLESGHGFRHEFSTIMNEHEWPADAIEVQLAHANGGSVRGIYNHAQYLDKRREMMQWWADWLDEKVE
Chain of UniProt Q47622 (Q47622 whole entry): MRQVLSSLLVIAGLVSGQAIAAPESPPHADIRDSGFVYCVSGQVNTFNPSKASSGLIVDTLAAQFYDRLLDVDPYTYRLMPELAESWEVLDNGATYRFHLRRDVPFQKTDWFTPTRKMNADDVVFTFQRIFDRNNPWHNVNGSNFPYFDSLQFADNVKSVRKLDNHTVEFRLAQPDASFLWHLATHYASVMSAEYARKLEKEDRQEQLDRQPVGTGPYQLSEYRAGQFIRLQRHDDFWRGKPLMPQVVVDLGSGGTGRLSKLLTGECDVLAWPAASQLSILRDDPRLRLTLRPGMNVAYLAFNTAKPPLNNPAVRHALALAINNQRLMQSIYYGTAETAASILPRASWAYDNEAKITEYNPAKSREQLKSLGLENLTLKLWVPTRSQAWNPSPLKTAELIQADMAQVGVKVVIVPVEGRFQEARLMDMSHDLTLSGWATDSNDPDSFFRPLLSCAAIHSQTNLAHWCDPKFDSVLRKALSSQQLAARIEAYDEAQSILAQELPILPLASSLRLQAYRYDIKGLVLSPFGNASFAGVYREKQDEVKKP
Chain of UniProt P75682 (P75682 whole entry): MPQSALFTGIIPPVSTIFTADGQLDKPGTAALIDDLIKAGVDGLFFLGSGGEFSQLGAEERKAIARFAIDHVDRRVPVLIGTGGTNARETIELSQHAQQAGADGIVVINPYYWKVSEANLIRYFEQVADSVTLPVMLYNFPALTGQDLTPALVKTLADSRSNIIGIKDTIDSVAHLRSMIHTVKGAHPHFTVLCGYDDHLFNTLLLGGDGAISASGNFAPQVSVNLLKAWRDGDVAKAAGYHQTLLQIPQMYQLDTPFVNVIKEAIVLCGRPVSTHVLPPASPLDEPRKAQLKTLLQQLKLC
Chain of UniProt P0AA39 (P0AA39 whole entry): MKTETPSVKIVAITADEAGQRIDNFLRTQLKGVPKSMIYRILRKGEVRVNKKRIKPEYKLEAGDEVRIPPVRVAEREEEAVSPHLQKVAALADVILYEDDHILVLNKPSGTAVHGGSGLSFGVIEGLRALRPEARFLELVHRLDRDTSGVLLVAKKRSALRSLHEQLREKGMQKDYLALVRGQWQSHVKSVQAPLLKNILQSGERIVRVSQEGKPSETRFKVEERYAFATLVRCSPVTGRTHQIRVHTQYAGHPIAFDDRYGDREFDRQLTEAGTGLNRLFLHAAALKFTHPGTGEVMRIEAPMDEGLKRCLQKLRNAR
Chain of UniProt P19323 (P19323 whole entry): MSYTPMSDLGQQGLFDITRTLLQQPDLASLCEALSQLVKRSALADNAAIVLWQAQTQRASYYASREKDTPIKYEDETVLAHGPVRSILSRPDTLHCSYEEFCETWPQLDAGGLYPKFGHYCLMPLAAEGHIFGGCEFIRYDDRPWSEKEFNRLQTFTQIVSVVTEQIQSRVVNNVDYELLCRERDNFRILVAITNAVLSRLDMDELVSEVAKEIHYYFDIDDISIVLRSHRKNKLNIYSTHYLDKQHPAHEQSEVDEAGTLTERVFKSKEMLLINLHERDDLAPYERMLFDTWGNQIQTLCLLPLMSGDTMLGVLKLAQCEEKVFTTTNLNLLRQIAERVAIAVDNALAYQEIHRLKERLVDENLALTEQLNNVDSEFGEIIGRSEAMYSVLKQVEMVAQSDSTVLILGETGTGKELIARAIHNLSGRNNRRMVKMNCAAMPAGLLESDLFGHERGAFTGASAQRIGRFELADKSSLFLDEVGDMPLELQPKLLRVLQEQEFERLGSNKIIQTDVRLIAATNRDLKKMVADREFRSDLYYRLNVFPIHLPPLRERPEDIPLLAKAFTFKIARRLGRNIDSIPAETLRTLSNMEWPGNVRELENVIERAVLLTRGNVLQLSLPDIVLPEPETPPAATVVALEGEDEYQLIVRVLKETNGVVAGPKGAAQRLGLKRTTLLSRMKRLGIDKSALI
Chain of UniProt P30844 (P30844 whole entry): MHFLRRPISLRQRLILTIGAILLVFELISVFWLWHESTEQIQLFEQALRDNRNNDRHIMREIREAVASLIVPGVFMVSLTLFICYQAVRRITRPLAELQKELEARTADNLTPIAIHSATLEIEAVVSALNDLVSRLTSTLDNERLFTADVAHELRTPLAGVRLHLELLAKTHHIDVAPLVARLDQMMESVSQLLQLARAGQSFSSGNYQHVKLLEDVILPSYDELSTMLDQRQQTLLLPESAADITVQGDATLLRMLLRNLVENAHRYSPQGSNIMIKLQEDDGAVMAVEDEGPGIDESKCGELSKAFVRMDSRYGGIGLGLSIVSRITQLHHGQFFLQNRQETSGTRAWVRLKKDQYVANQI
Chain of UniProt P75796 (P75796 whole entry): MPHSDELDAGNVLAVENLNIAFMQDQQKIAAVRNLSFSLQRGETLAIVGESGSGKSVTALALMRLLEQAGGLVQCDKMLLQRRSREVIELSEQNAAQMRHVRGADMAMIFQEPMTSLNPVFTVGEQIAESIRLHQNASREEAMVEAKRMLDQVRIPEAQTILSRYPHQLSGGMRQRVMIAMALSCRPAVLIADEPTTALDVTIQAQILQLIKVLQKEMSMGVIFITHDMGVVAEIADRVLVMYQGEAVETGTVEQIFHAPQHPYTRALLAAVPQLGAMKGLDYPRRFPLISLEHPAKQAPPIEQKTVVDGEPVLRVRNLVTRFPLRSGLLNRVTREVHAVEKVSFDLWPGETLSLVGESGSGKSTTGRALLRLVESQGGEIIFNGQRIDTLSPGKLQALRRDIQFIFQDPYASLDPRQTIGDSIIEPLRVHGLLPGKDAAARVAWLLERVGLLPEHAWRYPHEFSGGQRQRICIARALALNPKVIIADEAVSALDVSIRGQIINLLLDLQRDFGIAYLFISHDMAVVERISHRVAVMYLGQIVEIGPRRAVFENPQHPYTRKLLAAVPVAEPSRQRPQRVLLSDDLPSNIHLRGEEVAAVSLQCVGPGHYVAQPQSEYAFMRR
Chain of UniProt Q46802 (Q46802 whole entry): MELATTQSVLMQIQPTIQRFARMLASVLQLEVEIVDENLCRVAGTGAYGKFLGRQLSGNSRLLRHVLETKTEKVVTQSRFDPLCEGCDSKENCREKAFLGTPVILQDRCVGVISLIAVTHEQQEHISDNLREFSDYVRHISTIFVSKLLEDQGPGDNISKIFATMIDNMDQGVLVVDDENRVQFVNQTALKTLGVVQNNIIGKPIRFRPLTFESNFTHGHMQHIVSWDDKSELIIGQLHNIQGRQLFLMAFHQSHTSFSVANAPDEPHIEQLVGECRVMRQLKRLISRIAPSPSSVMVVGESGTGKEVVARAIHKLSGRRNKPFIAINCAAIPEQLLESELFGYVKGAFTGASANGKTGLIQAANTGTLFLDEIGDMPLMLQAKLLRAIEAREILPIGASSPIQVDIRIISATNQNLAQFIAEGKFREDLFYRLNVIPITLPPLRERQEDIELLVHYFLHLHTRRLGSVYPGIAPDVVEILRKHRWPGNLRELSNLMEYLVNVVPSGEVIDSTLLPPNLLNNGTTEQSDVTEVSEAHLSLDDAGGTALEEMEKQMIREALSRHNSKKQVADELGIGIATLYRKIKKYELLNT
Chain of UniProt P39383 (P39383 whole entry): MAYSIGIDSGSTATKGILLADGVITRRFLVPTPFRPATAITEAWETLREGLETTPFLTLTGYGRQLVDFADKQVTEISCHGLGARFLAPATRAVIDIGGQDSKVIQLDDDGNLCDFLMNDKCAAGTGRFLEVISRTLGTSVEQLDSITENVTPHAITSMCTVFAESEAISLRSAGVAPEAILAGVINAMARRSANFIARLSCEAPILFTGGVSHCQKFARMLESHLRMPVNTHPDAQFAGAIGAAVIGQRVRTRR
Chain of UniProt P00946 (P00946 whole entry): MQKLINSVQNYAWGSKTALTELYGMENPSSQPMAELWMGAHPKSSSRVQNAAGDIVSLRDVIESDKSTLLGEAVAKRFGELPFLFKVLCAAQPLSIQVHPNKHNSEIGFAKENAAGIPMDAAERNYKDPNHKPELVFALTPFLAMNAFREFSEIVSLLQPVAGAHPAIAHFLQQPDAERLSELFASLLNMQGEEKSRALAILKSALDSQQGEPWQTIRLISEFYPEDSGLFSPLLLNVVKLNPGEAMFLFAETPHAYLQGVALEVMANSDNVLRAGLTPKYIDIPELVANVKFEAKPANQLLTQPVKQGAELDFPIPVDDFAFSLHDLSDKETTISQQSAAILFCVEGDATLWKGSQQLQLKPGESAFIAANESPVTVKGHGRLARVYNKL
Chain of UniProt P33371 (P33371 whole entry): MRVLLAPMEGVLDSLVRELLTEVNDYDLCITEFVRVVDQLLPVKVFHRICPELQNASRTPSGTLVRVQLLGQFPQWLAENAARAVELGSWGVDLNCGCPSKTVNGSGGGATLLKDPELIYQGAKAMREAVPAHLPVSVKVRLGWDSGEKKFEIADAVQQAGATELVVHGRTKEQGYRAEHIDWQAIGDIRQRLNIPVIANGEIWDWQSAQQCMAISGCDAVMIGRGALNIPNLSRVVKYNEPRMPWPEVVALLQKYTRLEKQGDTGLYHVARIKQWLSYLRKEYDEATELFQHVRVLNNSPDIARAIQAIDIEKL

Target | log2 fold change
UniProt P75796 (peptide sequence: VHGLLPGKDAAAR, peptide start residue: 430) | 1.01
UniProt Q46802 (peptide sequence: GAFTGASANGK, peptide start residue: 347) | -0.841
UniProt P37326 (peptide sequence: YNPAPDLADAMK, peptide start residue: 179) | -0.342
UniProt Q47622 (peptide sequence: KMNADDVVFTFQR, peptide start residue: 117) | 1.14
UniProt P0AA39 (peptide sequence: NILQSGER, peptide start residue: 198) | -0.653
UniProt P39383 (peptide sequence: MLESHLR, peptide start residue: 221) | -0.592
UniProt P75682 (peptide sequence: AWRDGDVAK, peptide start residue: 229) | -1.32
UniProt P19323 (peptide sequence: ELENVIER, peptide start residue: 600) | -0.833
UniProt P30844 (peptide sequence: NLVENAHR, peptide start residue: 260) | -1.02
UniProt P33371 (peptide sequence: ICPELQNASR, peptide start residue: 49) | 0.883
UniProt P77395 (peptide sequence: RQLYALLY, peptide start residue: 277) | 0.6
UniProt P00946 (peptide sequence: FEAKPANQLLTQPVK, peptide start residue: 293) | -0.633
